From PubChem BioAssay
Values joined by “and” are separate entries in the source; they are usually repeats but may differ in a detail not shown here. Equal entries are not always repeated. Active and inactive are the calls of the source. Rule as the data show it, unless noted: active = inhibition above about 80%; inactive = the rest.

Columns and labels:
[1] = compounds altering viability of human ES cells (AID 493140; call rule not given here;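 also: cells exposed to compounds for four days before counting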); conditions: human embryonic stem cell survival screen; stronger effect = higher value
[2] = P. berghei load reduction in hepatocytes – cell-based, HepG2, luciferase luminescence, HepG2 viability, primary screen (AID 624349; in the data active = parasite load remaining mostly below about 12%, no sharp cut-off; inactive = mostly above about 10%;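 also: 100% = mean of DMSO negative control wells on the same plate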); conditions: P. berghei liver stage in HepG2, luciferase luminescence, concentration not given here; parasite load remaining: stronger effect = lower value; viability: measured here: HepG2 viability without parasites
[3] = viability loss with induced miR-34 in A549 – imaging, A549 dox-inducible miR-34, nuclei and caspase counts, primary screen (AID 1347080;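 active = compounds whose cell count with miR-34 switched on is under 0.7 times the count with it off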); conditions: A549 miR-34 inducible, Hoechst nuclei count, 48 h
[4] = MELAS cybrid and Rieske KO viability enhancers – cell-based, MELAS cybrids, Rieske KO mouse fibroblasts, CellTiter-Glo, primary screen (AID 1508586;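 active = mean z-score across replicates of 1.96 or higher in either the MELAS or the Rieske mutant cell line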;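 also: z relative to plate mean and SD of compound and empty wells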); conditions: low glucose
[5] = growth inhibition, single agent or in combination, cell-based, chromothripsis tumors, cisplatin or BGB combos (AID 1671449); conditions: LFS_MB_P medulloblastoma cells;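 also: cells exposed for 96 hours; 0% = vehicle DMSO and 100% = killing by high DMSO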
[6] = growth inhibition, single agent and combos, cell-based, chromothripsis tumors, cisplatin or BGB combos (AID 1671450); conditions: HDN33 neuroblastoma cells, stronger effect = higher value;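 also: cells exposed to compound for four days; 0% = vehicle DMSO and 100% = cell killing by high DMSO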
[7] = growth inhibition, single agents and combos, ICB984, cell-based, cisplatin or BGB combos, synergistic combos for chromothripsis tumors (AID 1671451; call rule not given here;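 also: cells exposed for 96 hours before readout; 0% = vehicle DMSO and 100% = killing by high DMSO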); conditions: ICB984 medulloblastoma cells, drug combinations, stronger effect = higher value
[8] = growth inhibition, single agents and combos, LFS_MB_1R, cell-based, cisplatin or BGB combos, synergistic combos for chromothripsis tumors (AID 1671452); conditions: LFS_MB_1R medulloblastoma cells, stronger effect = higher value;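 also: cells exposed for 96 hours before readout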
[9] = growth inhibition, single agents and combos, HTB85, cell-based, BGB or cisplatin IC20 combos, synergistic combos for chromothripsis tumors (AID 1671453); conditions: HTB85 osteosarcoma cells, drug combinations, stronger effect = higher value;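 also: cells exposed for 96 hours before readout; 0% = vehicle DMSO and 100% = high DMSO killing control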
[10] = growth inhibition, single agents and combos, CRL2098, cell-based, BGB or cisplatin IC20 combos, synergistic combos for chromothripsis tumors (AID 1671454); conditions: CRL2098 osteosarcoma cells, drug combinations, stronger effect = higher value;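 also: cells exposed for 96 h before readout; 0% = vehicle DMSO and 100% = killing by high DMSO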
[11] = growth inhibition, single agents and combos, HD-MB03, cell-based, BGB or cisplatin IC20 combos, synergistic combos for chromothripsis tumors (AID 1671455; in the data active = inhibition above about 83%;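 also: 0% = vehicle DMSO and 100% = high DMSO as cytotoxic control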); conditions: HD-MB03 medulloblastoma cells, stronger effect = higher value
[12] = growth inhibition, single agents and combos, UWB1.289, cell-based, BGB or cisplatin combos, synergistic combos for chromothripsis tumors (AID 1671456); conditions: UWB1.289 ovarian carcinoma cells, stronger effect = higher value;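 also: cells exposed to compound for four days; 0% = vehicle DMSO and 100% = killing by high DMSO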
[13] = growth inhibition, single agents and combos, LFS_MB_2R, cell-based, cisplatin combos, synergistic combos for chromothripsis tumors (AID 1671457); conditions: LFS_MB_2R medulloblastoma cells, stronger effect = higher value;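 also: cells exposed to compound for four days before readout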
[14] = growth inhibition, MDA-MB-436, cell-based, BGB or cisplatin combos, synergistic combos for chromothripsis tumors (AID 1671458; call rule not given here;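 also: cells exposed for 96 hours; 0% = vehicle DMSO and 100% = killing by high DMSO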); conditions: MDA-MB-436 breast carcinoma growth inhibition, drug combinations, stronger effect = higher value
[15] = UWB1.289_BRCA1 ovarian cancer growth, cell-based, BGB or cisplatin combinations (AID 1671459); conditions: UWB1.289 BRCA1 ovarian carcinoma, drug combinations, stronger effect = higher value
[16] = drug combination toxicity in non-malignant astrocytes – cell-based, BGB or cisplatin IC20 combos, cytotoxicity control for chromothriptic childhood tumor combination screen (AID 1671460); conditions: Human astrocytes, viability inhibition, drug combinations, at 0.5 µM, stronger effect = higher value;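 also: cells exposed to compounds for 96 hours before viability readout; 0% = vehicle and 100% = killing control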
[17] = BT084 cell growth, single and combined drugs, ICGC_MB145, cisplatin and BGB IC40 combos (AID 1671461); conditions: BT084 medulloblastoma cells, drug combinations, stronger effect = higher value;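 also: cells exposed to drugs for 96 hours; 0% = vehicle DMSO and 100% = high DMSO full killing control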
[18] = RCMB18 cell growth, single agent and combined, cisplatin and BGB IC40 combos (AID 1671462); conditions: RCMB18 medulloblastoma cells, stronger effect = higher value;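 also: cells exposed to compound for four days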
[19] = CRL1545 cell growth, single agent and combined, cisplatin and BGB IC20 combos (AID 1671464); conditions: CRL1545 osteosarcoma cells, stronger effect = higher value;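 also: cells exposed to compound for 96 hours before readout; 0% = vehicle DMSO and 100% = high DMSO killing control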
[20] = stronger effect = lower value, cell number ratio, induced over uninduced
[21] = measured here: relative caspase fold change +Dox/-Dox
[22] = measured here: total cells with miR-34 induction, stronger effect = lower value
[23] = measured here: total cells without miR-34 induction
[24] = MELAS cybrid survival, CellTiter-Glo 48 h, stronger effect = higher value
[25] = Rieske KO mouse fibroblast survival, CellTiter-Glo 72 h
[26] = measured here: combination with BGB IC40, at 0.05 µM
[27] = measured here: with BGB IC20 combination, at 0.5 µM
[28] = measured here: with cisplatin IC20 combination, at 0.5 µM
[29] = measured here: combination with cisplatin, at 0.5 µM
[30] = measured here: combination with cisplatin, at 5 µM

## CC1CS(=O)(=O)CCN1N=Cc1ccc([N+](=O)[O-])o1 (stereo not given)
[1]
  survival: 3.75 (inactive)
[2]
  parasite load remaining: 67.6% (inactive)
  viability: 75.5%
[3]; [20]
  fold change: 0.925 (inactive)
[3]; [21]
  fold change: 0.621
[3]; [22]
  cell count: 8950
[3]; [23]
  cell count: 9680
[4]; [24]
  z-score: -0.298 (inactive)
[4]; [25]
  z-score: -0.374

## Cc1cc(C=Cc2ccc3cc(N(C)C)ccc3[n+]2C)c(C)n1-c1ccccc1
[1]
  survival: 2.17 (inactive)
[2]
  parasite load remaining: 0.11% (inactive)
  viability: 48.8%
[3]; [20]
  fold change: 1.3 (inactive)
[3]; [21]
  fold change: 1.04
[3]; [22]
  cell count: 2390
[3]; [23]
  cell count: 1840
[4]; [24]
  z-score: 0.882 (inactive)
[4]; [25]
  z-score: 0.984

## CC(C)(C)CC(C)(C)c1ccc(OCOCCOCCO)c(Cc2cc(C(C)(C)CC(C)(C)C)cc(Cc3cc(C(C)(C)CC(C)(C)C)ccc3OCOCCOCCO)c2OCOCCOCCO)c1
[1]
  survival: 1.75 (inactive)
[2]
  parasite load remaining: 112% (inactive)
  viability: 98.8%
[3]; [20]
  fold change: 0.877 (inactive)
[3]; [21]
  fold change: 1.23
[3]; [22]
  cell count: 7920
[3]; [23]
  cell count: 9040
[4]; [24]
  z-score: -2.08 (inactive)
[4]; [25]
  z-score: -1.21

## CNc1ncnc2c1ncn2[C@@H]1O[C@H](CO)[C@@H](O)[C@H]1O
[1]
  survival: 5.42 (inactive)
[2]
  parasite load remaining: 23.9% (inactive) and 70.7% (inactive)
  viability: 132% and 78.2%
[3]; [20]
  fold change: 0.829 (inactive)
[3]; [21]
  fold change: 1.48
[3]; [22]
  cell count: 7800
[3]; [23]
  cell count: 9420
[4]; [24]
  z-score: 0.118 (inactive)
[4]; [25]
  z-score: -0.237

## O=c1[nH]cnc2c1ncn2C1OC(CO)C(O)C1O (stereo not given)
[3]; [20]
  fold change: 0.971 (inactive)
[3]; [21]
  fold change: 0.634
[3]; [22]
  cell count: 8460
[3]; [23]
  cell count: 8710
[4]; [24]
  z-score: -0.214 (inactive)
[4]; [25]
  z-score: -0.0718
[5]; at 0.5 µM, stronger effect = higher value
  inhibition: -10.7% (inactive) and -25.9% (inactive)
[5]; measured here: combination with BGB IC20, at 0.005 µM
  inhibition: -29.2% and -10.3%
[5]; measured here: combination with BGB IC40, at 0.005 µM
  inhibition: -37.9% and -36.7%
[5]; [26]
  inhibition: -34.2% and -41.2%
[5]; measured here: combination with cisplatin, at 0.5 µM, stronger effect = higher value
  inhibition: -24.2% and -36.9%
[5]; measured here: combination with cisplatin, at 5 µM, stronger effect = higher value
  inhibition: -32.2% and -50.7%
[6]; BGB combo, at 5 µM
  inhibition: -71.8% and -17.3%
[6]; at 0.5 µM
  inhibition: -41% (inactive) and -8.53% (inactive)
[6]; cisplatin combo, at 5 µM
  inhibition: -53.5% and 3.12%
[6]; [27]
  inhibition: -43% and -17%
[6]; [28]
  inhibition: -29.3% and -1.72%
[6]; single agent, at 5 µM
  inhibition: -56.1% and -7.95%
[7]; BGB IC20 combo, at 0.005 µM
  inhibition: -8.62% and -21.3%
[7]; BGB IC40 combo, at 0.005 µM
  inhibition: -26.4% and -10.8%
[7]; BGB IC40 combo, at 0.05 µM
  inhibition: -29.3% and -11.3%
[7]; at 0.5 µM
  inhibition: -22.2% (inactive) and -24.4% (inactive)
[7]; cisplatin combo, at 0.05 µM
  inhibition: -36% and -15.3%
[7]; cisplatin combo, at 0.5 µM
  inhibition: -33.9% and -9.22%
[7]; cisplatin combo, at 5 µM
  inhibition: -24.4% and -48%
[7]; measured here: 5 uM single agent, at 5 µM
  inhibition: -3.92% and -14.5%
[8]; at 0.5 µM
  inhibition: -44.3% (inactive) and -17.7% (inactive)
[8]; [26]
  inhibition: -7.53% and -27.6%
[8]; [29]
  inhibition: -65.5% and -12.7%
[8]; [30]
  inhibition: -61.2% and -68.6%
[9]; at 0.5 µM
  inhibition: -33.2% (inactive) and -8.83% (inactive)
[9]; measured here: with BGB IC20, at 0.5 µM
  inhibition: -29.3% and -11.2%
[9]; measured here: with BGB IC20, at 5 µM
  inhibition: -15.9% and -25.5%
[9]; measured here: with cisplatin IC20, at 0.5 µM
  inhibition: -32% and -10.1%
[9]; measured here: with cisplatin IC20, at 5 µM
  inhibition: -20.2% and -47.1%
[9]; single agent, at 5 µM
  inhibition: -29.3% and -10.1%
[10]; at 0.5 µM
  inhibition: -90% (inactive) and -56.6% (inactive)
[10]; measured here: combination with BGB at IC20, at 0.5 µM
  inhibition: -87.4% and -18.5%
[10]; measured here: combination with cisplatin at IC20, at 0.5 µM
  inhibition: -101% and -96.8%
[11]; at 0.5 µM
  inhibition: -22.6% (inactive) and -12.7% (inactive)
[11]; measured here: combo with BGB at IC20, at 0.5 µM
  inhibition: -22.7% and -11.5%
[11]; measured here: combo with cisplatin at IC20, at 0.5 µM
  inhibition: -27.8% and -18.3%
[12]; at 0.5 µM
  inhibition: -11.2% (inactive) and -3.6% (inactive)
[12]; measured here: inhibition with BGB combination, at 0.05 µM
  inhibition: -39.3% and 0.127%
[12]; measured here: inhibition with cisplatin combination, at 0.05 µM
  inhibition: -26% and -16.8%
[13]; at 0.5 µM
  inhibition: -25.5% (inactive) and -18.4% (inactive)
[13]; [29]
  inhibition: -31.3% and -25.6%
[13]; [30]
  inhibition: -22.2% and -17.4%
[14]; at 0.5 µM
  inhibition: -21.2% (inactive) and -4.5% (inactive)
[14]; measured here: BGB combination, at 0.5 µM
  inhibition: -24.8% and -4.38%
[14]; measured here: BGB combination, at 5 µM
  inhibition: -28.5% and -13.8%
[14]; measured here: cisplatin combination, at 0.5 µM
  inhibition: -29.8% and -11.4%
[14]; measured here: cisplatin combination, at 5 µM
  inhibition: -15.5% and -7.72%
[15]; BGB combination, concentration series, at 5 µM
  inhibition: -23.4% and 11.7%
[15]; at 0.5 µM
  inhibition: -19.3% (inactive) and -1.78% (inactive)
[15]; cisplatin combination, concentration series, at 5 µM
  inhibition: -16.4% and -23.2%
[16]
  inhibition: 3.07% (inactive) and 14% (inactive)
[16]; measured here: combo with BGB IC20
  inhibition: 13.9% and 6.47%
[16]; measured here: combo with cisplatin IC20
  inhibition: -4.13% and 24.5%
[17]; at 0.5 µM
  inhibition: -1.88% (inactive) and -23.7% (inactive)
[17]; cisplatin combination, at 0.5 µM
  inhibition: -2.01% and -52.6%
[17]; cisplatin combination, at 5 µM
  inhibition: -202% and -23.5%
[17]; measured here: BGB IC40 combination 0.05 uM, at 0.05 µM
  inhibition: -22.8% and -31.6%
[17]; single agent, at 5 µM
  inhibition: -16.1% and -9.19%
[18]; at 0.5 µM
  inhibition: -14.6% (inactive) and -17.6% (inactive)
[18]; cisplatin combo, at 5 µM
  inhibition: -27.4% and -4.56%
[18]; measured here: BGB IC40 combination, at 0.05 µM
  inhibition: -8.27% and -1.88%
[18]; [29]
  inhibition: -12.7% and -17.5%
[18]; single agent, at 5 µM
  inhibition: -19.5% and -20.5%
[19]; at 0.5 µM
  inhibition: -5.83% (inactive) and -5.48% (inactive)
[19]; [27]
  inhibition: -50.4% and -16.7%
[19]; [28]
  inhibition: 15.1% and -1.52%
[19]; single agent, at 0.05 µM
  inhibition: -48.7% and 14.4%
[19]; single agent, at 5 µM
  inhibition: -40.4%
